As a reminder, the AC50 is the concentration at which the activity in the assay is half-maximal.

This is an account of results in PubChem BioAssay (EPA / NIEHS).

Each structure is given as a SMILES string. Where “and” joins values, the source holds several entries; their conditions need not be identical. Identical values can stand only once. Calls of active or inactive are those of the source. The calls were made as follows: active = hit-call score of the fitted dose curve at least 0.9, where 1 is the maximum; inactive = score below 0.9.

A short description of assay [1]: ATG_CRE_CIS: Attagene CIS-FACTORIAL HepG2 Assay for human cAMP Responsive Element (CRE) binding protein 3 (AID 2282926). The following applies: HepG2 CRE cis-reporter, Attagene multiplexed mRNA; actives raise or lower the signal. Summed up: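 Capillary electrophoresis of 6-FAM-labelled, HpaI-digested PCR products quantified reporter transcripts. These came from HepG2 transiently transfected with cis-element reporters and exposed to test chemicals for 24 hours, with DMSO defining baseline activity.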

In assay [2] the target is CCAAT/enhancer-binding protein beta (Homo sapiens) (UniProt P17676). Put plainly: ATG_C_EBP_CIS: Attagene CIS-FACTORIAL HepG2 Assay for human CCAAT/Enhancer Binding Protein (C/EBP) beta (AID 2282927). To be noted: HepG2 Attagene cis-factorial transcription factor reporter; actives raise or lower the signal. The method in brief: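 Endogenous transcription factor activity in human liver HepG2 cells is inferred from induction of a CEBPB-linked reporter mRNA. Exposure lasts 24 h; activity is fitted in both directions relative to DMSO.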

The nature of assay [3]: ATG_CMV_CIS: Attagene CIS-FACTORIAL HepG2 Assay for human CMV (Internal Marker) (AID 2282928).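 Also: endpoint acts as a background internal control marker rather than a target.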 To be noted: HepG2 CMV promoter reporter, transcription factor profiling; actives raise or lower the signal. Summed up:
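Readout: fluorescent reporter cDNA fragments separated by capillary electrophoresis after RT-PCR and HpaI cut. Cells: HepG2 carrying transfected cis-promoter reporter constructs, dosed 24 h. Endpoint serves as background internal-marker control, fit bidirectionally versus DMSO.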

A short description of assay [4]: ATG_DR4_LXR_CIS: Attagene CIS-FACTORIAL HepG2 Assay for human Liver X Receptor (LXR), DR4 submotif (AID 2282929). The following applies: HepG2 Attagene DR4 cis-reporter, mRNA transcription; actives raise or lower the signal. Summed up: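 Readout: reporter transcript fluorescence after RT-PCR and capillary electrophoresis, fitted bidirectionally against DMSO controls. Human HepG2 liver cells carried transiently transfected multiplexed reporter constructs; endogenous transcription factor activity measured 24 h post-dosing.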

The target in assay [5] is Aryl hydrocarbon receptor (Homo sapiens) (UniProt P35869). Put plainly: ATG_Ahr_CIS: Attagene CIS-FACTORIAL HepG2 Assay for human Aryl Hydrocarbon Receptor (Ahr) (AID 2282930). The following applies: HepG2 AhR cis-factorial reporter transcription; actives raise or lower the signal. The method in brief: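 Transient MRTU transfection of HepG2 → 24 h compound exposure → total RNA, oligo(dT) RT → PCR, 6-FAM extension, HpaI cut → CE fluorescence. DMSO = baseline; bidirectional curve fit.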

A short description of assay [6]: ATG_AP_1_CIS: Attagene CIS-FACTORIAL HepG2 Assay for human Activator Protein 1 (AP-1) (AID 2282931). The following applies: HepG2 Attagene cis-factorial AP-1 reporter mRNA; actives raise or lower the signal. The method in brief:
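Reporter transcripts were measured 24 h after dosing by RT-PCR and capillary electrophoresis of fluorescent fragments. Cells: HepG2 carrying transfected cis-regulated reporter constructs reading endogenous factor activity. Gain or loss fitted against DMSO.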

Assay [7] in a line: ATG_AP_2_CIS: Attagene CIS-FACTORIAL HepG2 Assay for human Activator Protein 2 (AP-2) (AID 2282932). To be noted: HepG2 AP-2 cis-reporter, Attagene transcription factor profiling; actives raise or lower the signal. Summed up:
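Transiently transfected HepG2 cells are exposed to chemical for 24 h. Reporter transcripts are then measured as fluorescence following RT-PCR and capillary separation, and gain- or loss-of-signal is fitted relative to DMSO.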

Assay [8] is described as follows: ATG_BRE_CIS: Attagene CIS-FACTORIAL HepG2 Assay for human Bone Morphogenetic Protein (BMP) Response Element (BRE) (AID 2282933). To be noted: HepG2 BMP response element reporter, Attagene transcription factor profiling; actives raise or lower the signal. Summed up:
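Endogenous transcription factor activity at a BMP response element was monitored in transfected HepG2 cells 24 h after dosing. Fluorescent RT-PCR products were resolved by capillary electrophoresis, and activity was fitted in both directions versus DMSO.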

Assay [9] has as its target Retinoic acid receptor alpha (Homo sapiens) (UniProt P10276). Nature of the assay: ATG_DR5_RAR_CIS: Attagene CIS-FACTORIAL HepG2 Assay for human Retinoic Acid Receptor Alpha (RARE), DR5 submotif (AID 2282934).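 As to AC50: reporter responds to endogenous RAR alpha beta and gamma in HepG2 not RARA alone.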 The following applies: HepG2 Attagene cis-factorial RARE DR5 reporter, mRNA; actives raise or lower the signal. Summed up: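 Transient MRTU transfection of HepG2; 24 h compound treatment; TriZol RNA, oligo(dT) RT, PCR, FAM labelling, capillary electrophoresis. Bidirectional fit vs DMSO. Endogenous TF activity at DR5 RARE.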

For assay [10], the target named is Transcription factor E2F1 (Homo sapiens) (UniProt Q01094). Put plainly: ATG_E2F_CIS: Attagene CIS-FACTORIAL HepG2 Assay for human E2F Transcription Factor 1 (AID 2282935). The following applies: HepG2 Attagene cis-reporter, E2F reporter RNA transcripts; actives raise or lower the signal. The method in brief: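 Fluorescent RT-PCR products, digested with HpaI for 2 h at 37 C, are separated by capillary electrophoresis. Source RNA comes from transfected HepG2 cultures treated for 24 h.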

Assay [11] can be described thus: ATG_M_61_CIS: Attagene CIS-FACTORIAL HepG2 Assay for M61 Transcription Factor (Internal Marker) (AID 2282937). The following applies: HepG2 Attagene CIS-FACTORIAL M61 internal marker reporter; actives raise or lower the signal. Summed up:
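Readout: fluorescent reporter mRNA fragments resolved by capillary electrophoresis after RT-PCR. Transiently transfected human HepG2 cells carried MRTU constructs reporting endogenous TF activity; 24 h chemical exposure; gain or loss of signal fitted relative to DMSO.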

Assay [12] is described as follows: ATG_EGR_CIS: Attagene CIS-FACTORIAL HepG2 Assay for human Early Growth Response 1 (EGR1) (AID 2282938). The following applies: HepG2 Attagene CIS-FACTORIAL EGR reporter mRNA; actives raise or lower the signal. The method in brief: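 Read-out: fluorescent reporter-mRNA fragments resolved by capillary electrophoresis after RT-PCR, 24 h post-dose in transiently transfected HepG2. Endogenous transcription-factor activity reported via cis-element-regulated reporter units; gain or loss fitted relative to DMSO.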

Assay [13] can be described thus: ATG_M_19_CIS: Attagene CIS-FACTORIAL HepG2 Assay for M19 Transcription Factor (Internal Marker) (AID 2282939). To be noted: HepG2 Attagene CIS-FACTORIAL M19 internal marker reporter; actives raise or lower the signal. The method in brief: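 Background-control endpoint from a multiplexed HepG2 reporter panel. Cells carrying cis-regulated reporter constructs are treated 24 h, then reporter transcripts are amplified, fluorescently labelled and sized by capillary electrophoresis. DMSO defines baseline.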

Assay [14] can be described thus: ATG_ERE_CIS: Attagene CIS-FACTORIAL HepG2 Assay for Estrogen Response Element (ERE) (AID 2282940). To be noted: HepG2 ERE cis-reporter, Attagene RNA transcript; actives raise or lower the signal. Summed up:
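Cells used were human hepatoma HepG2, transfected with multiple reporter transcription units under cis-regulatory promoters. Reporter mRNA, read 24 h post-dosing via fluorescent RT-PCR products on capillary electrophoresis, was fitted bidirectionally relative to DMSO.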

Assay [15] can be described thus: ATG_Ets_CIS: Attagene CIS-FACTORIAL HepG2 Assay for human Erythroblast Transformation Specific (ETS) (AID 2282941). The following applies: HepG2 ETS cis-reporter transcription, actives raise or lower the signal. The method in brief:
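RT-PCR/capillary electrophoresis fluorescence read-out of reporter mRNA; HepG2 transient multi-reporter transfection; 24 h compound exposure; gain or loss of signal fitted bidirectionally relative to DMSO.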

In assay [16] the target is Hepatocyte nuclear factor 3-beta (Homo sapiens) (UniProt Q9Y261). Put plainly: ATG_FoxA2_CIS: Attagene CIS-FACTORIAL HepG2 Assay for human Forkhead box A2 (FOXA2) (AID 2282942). To be noted: HepG2 cis-reporter transcription factor activity, 24 h; actives raise or lower the signal. Summed up: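 Readout: fluorescent reporter transcripts resolved by capillary electrophoresis after RT-PCR. Transiently transfected HepG2, 24 h compound exposure, endogenous TF activity at cis promoter elements. Gain or loss of signal fitted relative to DMSO.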

A short description of assay [17]: ATG_FoxO_CIS: Attagene CIS-FACTORIAL HepG2 Assay for human Forkhead box O (FoxO) (AID 2282943). To be noted: HepG2 Attagene cis-reporter, FoxO element, mRNA; actives raise or lower the signal. Summed up:
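HepG2, transient MRTU transfection (cis element, endogenous TFs). Dose 24 h. TriZol RNA → oligo(dT) RT → PCR → 6-FAM primer extension → HpaI cut → CE. Gain/loss vs DMSO.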

Assay [18] is described as follows: ATG_GATA_CIS: Attagene CIS-FACTORIAL HepG2 Assay for human GATA Binding Protein (AID 2282944). The following applies: HepG2 GATA cis-element reporter, Attagene multiplex mRNA; actives raise or lower the signal. The method in brief:
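Endogenous transcription factor activity was captured through cis-promoter-driven reporters in transfected HepG2 cells. After 24 h exposure, reporter transcripts were quantified by RT-PCR with fluorescent capillary electrophoresis, and responses fitted both directions against DMSO.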

Assay [19] in a line: ATG_GLI_CIS: Attagene CIS-FACTORIAL HepG2 Assay for human Zinc Finger Protein GLI1 (AID 2282945). To be noted: HepG2, Attagene cis-factorial reporter mRNA, GLI element; actives raise or lower the signal. The method in brief:
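Bidirectional curve fits relative to DMSO, using reporter mRNA levels from RT-PCR plus capillary electrophoresis. Cells were HepG2 transiently carrying cis-regulated reporter constructs, harvested 24 h after dosing.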

Hepatocyte nuclear factor 3-beta (Homo sapiens), sequence (Q9Y261 whole entry, looked up): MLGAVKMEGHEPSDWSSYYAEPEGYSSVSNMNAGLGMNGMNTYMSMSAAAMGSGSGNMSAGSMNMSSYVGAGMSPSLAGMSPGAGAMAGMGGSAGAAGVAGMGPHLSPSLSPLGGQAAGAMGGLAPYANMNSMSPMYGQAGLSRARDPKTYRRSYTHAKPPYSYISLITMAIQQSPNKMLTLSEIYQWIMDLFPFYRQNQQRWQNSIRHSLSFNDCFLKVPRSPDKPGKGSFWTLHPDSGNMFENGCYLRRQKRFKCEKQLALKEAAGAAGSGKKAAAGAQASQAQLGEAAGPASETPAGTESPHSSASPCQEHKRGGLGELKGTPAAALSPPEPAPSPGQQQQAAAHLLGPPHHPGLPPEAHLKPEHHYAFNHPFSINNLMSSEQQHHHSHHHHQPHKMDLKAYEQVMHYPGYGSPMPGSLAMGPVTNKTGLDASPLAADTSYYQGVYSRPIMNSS
Aryl hydrocarbon receptor (Homo sapiens), sequence (P35869 whole entry, looked up): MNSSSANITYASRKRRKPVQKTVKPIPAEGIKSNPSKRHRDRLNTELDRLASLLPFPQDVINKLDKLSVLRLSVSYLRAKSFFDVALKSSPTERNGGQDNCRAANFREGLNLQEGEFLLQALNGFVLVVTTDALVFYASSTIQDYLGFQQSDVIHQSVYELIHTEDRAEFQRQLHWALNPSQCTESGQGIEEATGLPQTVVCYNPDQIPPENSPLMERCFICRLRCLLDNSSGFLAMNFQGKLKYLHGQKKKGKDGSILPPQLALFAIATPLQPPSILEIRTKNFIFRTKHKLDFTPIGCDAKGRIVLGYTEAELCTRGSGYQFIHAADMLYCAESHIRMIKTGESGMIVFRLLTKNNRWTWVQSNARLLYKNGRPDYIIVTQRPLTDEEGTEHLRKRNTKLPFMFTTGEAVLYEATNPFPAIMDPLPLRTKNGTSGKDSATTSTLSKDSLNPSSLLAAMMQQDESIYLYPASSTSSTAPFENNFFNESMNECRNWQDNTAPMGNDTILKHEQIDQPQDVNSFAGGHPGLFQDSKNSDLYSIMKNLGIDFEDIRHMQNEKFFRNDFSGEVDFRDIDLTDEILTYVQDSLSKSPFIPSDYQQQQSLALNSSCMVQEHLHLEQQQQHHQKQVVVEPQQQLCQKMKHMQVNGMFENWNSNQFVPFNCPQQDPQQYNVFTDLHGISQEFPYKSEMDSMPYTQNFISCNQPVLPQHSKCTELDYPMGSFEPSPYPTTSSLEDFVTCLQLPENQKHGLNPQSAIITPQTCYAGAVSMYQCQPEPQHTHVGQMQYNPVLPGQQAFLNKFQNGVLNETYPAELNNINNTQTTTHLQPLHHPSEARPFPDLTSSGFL
Transcription factor E2F1 (Homo sapiens), sequence (Q01094 whole entry, looked up): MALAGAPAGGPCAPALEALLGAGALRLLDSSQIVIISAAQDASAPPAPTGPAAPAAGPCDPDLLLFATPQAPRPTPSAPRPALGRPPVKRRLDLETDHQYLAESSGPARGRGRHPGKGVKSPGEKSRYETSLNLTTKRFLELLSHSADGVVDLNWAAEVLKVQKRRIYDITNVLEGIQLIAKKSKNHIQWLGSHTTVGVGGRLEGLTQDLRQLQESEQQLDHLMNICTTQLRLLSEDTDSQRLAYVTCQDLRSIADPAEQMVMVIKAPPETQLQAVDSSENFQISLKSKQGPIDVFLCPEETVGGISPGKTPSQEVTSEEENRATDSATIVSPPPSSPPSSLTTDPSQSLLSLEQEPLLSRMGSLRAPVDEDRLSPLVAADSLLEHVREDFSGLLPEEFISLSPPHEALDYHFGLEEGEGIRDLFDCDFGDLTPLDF
Retinoic acid receptor alpha (Homo sapiens), sequence (P10276 whole entry, looked up): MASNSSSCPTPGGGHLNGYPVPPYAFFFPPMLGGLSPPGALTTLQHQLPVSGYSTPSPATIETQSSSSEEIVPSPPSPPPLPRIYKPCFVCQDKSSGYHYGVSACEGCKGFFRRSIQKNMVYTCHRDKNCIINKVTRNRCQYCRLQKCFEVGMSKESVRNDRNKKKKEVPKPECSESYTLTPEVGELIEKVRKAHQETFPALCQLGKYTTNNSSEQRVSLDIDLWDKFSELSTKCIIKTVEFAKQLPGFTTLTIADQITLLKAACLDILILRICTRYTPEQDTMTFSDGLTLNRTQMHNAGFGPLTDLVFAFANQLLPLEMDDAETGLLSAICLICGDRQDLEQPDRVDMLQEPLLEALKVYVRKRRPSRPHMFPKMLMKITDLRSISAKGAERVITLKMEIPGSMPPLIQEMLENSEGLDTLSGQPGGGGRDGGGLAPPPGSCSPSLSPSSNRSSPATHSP
CCAAT/enhancer-binding protein beta (Homo sapiens), sequence (P17676 whole entry, looked up): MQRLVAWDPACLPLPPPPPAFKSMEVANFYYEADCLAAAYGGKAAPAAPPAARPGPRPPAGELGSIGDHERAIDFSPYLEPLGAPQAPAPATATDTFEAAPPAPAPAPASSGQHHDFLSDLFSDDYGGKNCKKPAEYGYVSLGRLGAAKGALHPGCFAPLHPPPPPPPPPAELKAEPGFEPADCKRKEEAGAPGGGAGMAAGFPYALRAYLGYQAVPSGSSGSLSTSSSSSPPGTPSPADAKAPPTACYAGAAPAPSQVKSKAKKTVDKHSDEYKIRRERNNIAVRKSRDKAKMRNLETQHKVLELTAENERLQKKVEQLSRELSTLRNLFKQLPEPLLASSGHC

In the case of `NC(=O)c1nc(-c2cccc(-c3cc(F)ccc3OCC(F)(F)C(F)(F)F)c2)n[nH]1`, the half-maximal activity concentration (AC50) in assay [1] was 27.7 µM (active); in assay [3], 12.1 µM (active); in assay [4], 44.4 µM (active); in assay [6], 24 µM (active); in assay [8] it was 19.8 µM (active); in assay [10] it was 16.8 µM (active). Moreover, in assay [12], the half-maximal activity concentration (AC50) was 40.2 µM (active). Moreover, the outcome in assay [2], in [5], in [7], in assay [9], in assay [11] and in assay [13] was inactive. The outcome in [14], in assay [15], in assay [16], in assay [17], in [18] and in [19] was inactive.

As for `CN(C)c1ccc(C(=C2C=CC(=[N+](C)C)C=C2)c2ccc(N(C)C)cc2)cc1`, the call in assay [1], in [3], in assay [5], in [7], in [8] and in assay [10] was inactive. Moreover, the result in assay [11], in [13], in assay [15], in [16], in assay [17] and in [18] was inactive. The outcome in assay [19] was inactive. For the same molecule, the AC50 is 4.56 µM (active) in assay [2]; 2.86 µM (active) in assay [4]; 2.23 µM (active) in assay [6]; 2.58 µM (active) in assay [9]; 2.23 µM (active) in assay [12]; 1.01 µM (active) in assay [14].

As to `Cc1ccc2oc(CN(Cc3ccccc3)C(=O)Nc3c(F)cc(F)cc3F)c(-c3ccc(Cl)cc3)c2c1`, the molecule was classed as inactive in [1], in [2], in assay [3], in assay [4], in [5] and in assay [6]. In addition, the outcome in assay [7], in [8], in assay [9], in [10], in assay [11] and in assay [12] was inactive. The outcome in assay [13], in [14], in assay [15], in [16], in assay [18] and in assay [19] was inactive.

As for `Oc1ccc2ccccc2c1`, the call in assay [1], in [2], in [3], in assay [6], in assay [7] and in [8] was inactive. In addition, the call in assay [9], in [10], in [11], in [12], in [13] and in assay [15] was inactive. Further, the molecule was classed as inactive in [16], in assay [18] and in [19]. The AC50 was 100 µM (active) in [4]; 870 nM (active) and 1.98 µM (active) in [5].
